Screens: PubChem BioAssay, NMMLSC
Sampled rows, rich in hits. Any-hit rate of the full collection: about 0.93%.
MEP2-GFP yeast: yeast TOR pathway MEP2-GFP modulation | AID 2016 | GFP response vs DMSO, % at 10 µM | 330,000 compounds, 0.51% hits | S. cerevisiae MEP2-GFP strain, flow cytometry GFP, 3 h; 100% = DMSO control level;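 active = GFP response versus DMSO above a set limit, roughly screen mean plus 3 SD, cut at about 180% in these data; inconclusive = fewer than 70 cells counted for a yeast strain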;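 note: median GFP fluorescence of the barcode-gated MEP2-GFP cells per well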
RPL19A-GFP yeast: modulators of TOR pathway RPL19A-GFP in S. cerevisiae | S. cerevisiae RPL19A-GFP strain, flow cytometry, 3 h; hits give low values | 330,000 compounds, 0.3% hits | AID 2025 | percent response vs DMSO, % at 10 µM;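 active = percent response vs DMSO below 50%; inconclusive = fewer than 70 events counted for the yeast strain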;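 note: median channel GFP fluorescence of the barcoded RPL19A-GFP strain; lower means less RPL19A-GFP as with rapamycin TOR inhibition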
LAP4 TOR yeast: yeast TOR pathway LAP4-GFP modulation; 320,000 compounds, 0.34% hits; GFP response vs DMSO, % at 10 µM; S. cerevisiae LAP4-GFP multiplex, flow cytometry GFP, 3 h; median GFP as percent of DMSO wells;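 active = GFP response vs DMSO above a set limit, about the screen mean plus 3 SD, cut at about 150% in these data; inconclusive = under 70 cell events counted for the yeast strain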
AGP1-GFP MLPCN: alters AGP1-GFP fluorescence in TOR pathway yeast screen. S. cerevisiae AGP1-GFP multiplex flow cytometry, 3 h; GFP as percent of DMSO wells. GFP response vs DMSO, % at 10 µM. 320,000 compounds, 0.02% hits. AID 2066;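 active = GFP response relative to DMSO above a set limit, near screen average plus 3 SD, cut at about 150% in these data; inconclusive = fewer than 70 cells counted for the yeast strain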;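 note: median GFP channel fluorescence of the gated AGP1 strain per well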
CIT2 TOR yeast: modulators of TOR pathway CIT2-GFP in S. cerevisiae. GFP response vs DMSO, % at 10 µM. AID 2029. S. cerevisiae CIT2-GFP strain, flow cytometry, 3 h; 100 means same as DMSO wells. 320,000 compounds, 0.065% hits;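 active = GFP response relative to DMSO above a set limit, near the screen mean plus 3 SD, cut at about 150% in these data; inconclusive = Fewer than 70 cells measured for a yeast strain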;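 note: ratio of well median GFP fluorescence to mean of DMSO wells on the plate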
Numbers stand for hits; - = inactive; ? = inconclusive; . = no result shown; + = active, no number; [ ] = dose if it differs, or a comment.

SMILES | MEP2-GFP yeast | RPL19A-GFP yeast | LAP4 TOR yeast | AGP1-GFP MLPCN | CIT2 TOR yeast
COC(c1ccccc1)c1nc2ccccc2[nH]c1=O (configuration not stated) | 188.3[may fluoresce violet] | - | - | ? | ?
Cc1nc(Nc2ccc(F)cc2)nc(Nc2ccc(F)cc2)c1[N+](=O)[O-] | - | - | - | - | -
COc1ccc2nc(Cl)cc(Cl)c2c1 | - | - | - | - | -
NS(=O)(=O)c1ccc(CCNc2ccc(C(F)(F)F)cn2)cc1 | 353.8[may fluoresce violet] | 32.1[may fluoresce violet] | ? | ? | ?
Nc1nc(NC2CCCCC2)nc(NCCO)c1[N+](=O)[O-] | - | - | . | - | -
CC1CCN(CCCNC(=O)C2CCN(S(=O)(=O)N3CCC4(CC3)OCCO4)CC2)CC1 | - | 44.9[may fluoresce violet] | - | - | ?
Cc1ccc(C2OC34CCCCCC3C(C#N)(C(=N)O4)C2(C#N)C#N)cc1 (configuration not stated) | 197.1[may fluoresce violet] | - | - | ? | ?
CS(=O)(=O)c1ccc(Sc2nc3ccccc3s2)c([N+](=O)[O-])c1 | - | - | - | - | -
O=C(ONC1=NCCCCC1)c1c(F)cccc1F | - | - | - | - | -
Cc1c(O)ccc(C(=O)CN2CCN(c3ccc(F)cc3)CC2)c1O | - | 38 | - | ? | -
CC1CCN(c2nc(N3CCCCC3)nc(N3CCCCC3)n2)CC1 | - | - | - | - | -
CN1C(=O)C(=O)N(CC(=O)Nc2ccccc2OC(F)F)C1=O | - | - | - | - | -
C=CCOc1ccc(C2OC34CCCCC3C(C#N)(C#N)C2(C#N)C(=N)O4)cc1 (configuration not stated) | 567.6[may fluoresce violet] | 35.1[may fluoresce violet] | - | . | ?
O=C(Nc1ccc(Cl)cn1)c1cccc2c(Br)cccc12 | - | - | - | - | -
O=C(NCCCSc1ccccc1)c1cc(Br)ccc1O | - | - | 153.6 | - | -
CCOc1ccccc1N(CC(=O)Nc1cccc2ccccc12)S(C)(=O)=O | - | - | - | - | -
Cc1ccccc1OC1CCN(C(=O)c2cc(COc3ccccc3)on2)CC1 | - | - | - | - | -
CCCCCCOC(=O)C(C#N)c1nc2ccccc2nc1N1CCN(CC)CC1 (configuration not stated) | 523[may fluoresce violet] | 46[may fluoresce violet] | - | . | ?
COc1ccc(CCC(=O)N2CCCc3ccccc32)cc1 | 648.8[may fluoresce violet] | - | - | ? | ?
O=C(NC1CCCCC1)c1ccc2snnc2c1 | 364.1[may fluoresce violet] | 37.3[may fluoresce violet] | - | ? | ?
CC1C(=O)N(Cc2cccc(F)c2)c2ccccc2N1C(=O)c1ccccc1 (configuration not stated) | 263.0[may fluoresce violet] | - | - | ? | ?
O=C(ONC1=NCCCCC1)c1ccc(Cl)cc1 | 351[may fluoresce violet] | . | 179[may fluoresce violet] | - | ?
CCN(CC(F)(F)C(F)F)S(=O)(=O)c1ccc(NC(=O)OC)cc1 | ? | 14[may fluoresce violet] | ? | ? | ?
Cc1ccc(S(=O)(=O)CCC(=O)c2cccc([N+](=O)[O-])c2)cc1 | - | - | - | - | 160.7[may fluoresce green]
Cc1[nH]n(-c2ccccc2)c(=O)c1C(C[N+](=O)[O-])c1ccc(Cl)cc1 (configuration not stated) | - | - | - | - | -
SMILES | MEP2-GFP yeast | RPL19A-GFP yeast | LAP4 TOR yeast | AGP1-GFP MLPCN | CIT2 TOR yeast
Brc1ccc(N=C/C=C/C=C/Nc2ccc(Br)cc2)cc1 | 429.7[may fluoresce green] | - | 413.4[may fluoresce green] | - | 367.5[may fluoresce green]
COc1ccc(C2=CC3=C(Br)C(=O)C(C)(OC(=O)c4cccs4)C(=O)C3=CO2)cc1 (configuration not stated) | - | - | - | - | ?
Cn1ccnc1SCC(=O)c1ccc2ccccc2c1 | - | 49.1[may fluoresce violet] | - | - | ?
O=C(CSc1n[nH]c(-c2ccccc2F)n1)Nc1cc(F)ccc1F | - | - | - | - | -
Clc1ccc(-c2ccccc2)nn1 | - | - | - | - | -
OC(CNCC1CCCCC1)COc1ccccc1 (configuration not stated) | 361.5[may fluoresce violet] | 48.7[may fluoresce violet] | - | ? | ?
